Screening data as filed in PubChem BioAssay.
Most compounds without a hit are left out; they make up all but 19% or so of the library.
TDP1 cell noCPT: qHTS for Inhibitors of human tyrosyl-DNA phosphodiesterase 1 (TDP1): qHTS in cells in absence of CPT; DT40 Tdp1-/- hTDP1 cells, no CPT, ATP luminescence, 48 h; Potency, µM (highest dose often 46.2 µM), for the others: at the top dose activity change, negative = growth inhibition, actives largely listed as inhibitors; hit rate 15% among 420,000; AID 686978, 2013; note: potency is the fitted concentration of half-maximal effect; nearly all actives have a fitted effect of over 55% in size
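DT40 Tdp1-/-;hTDP1 cells, no CPT (DMSO vehicle only), 400 cells/well; compounds pin-transferred; ≥48 hr, 37 °C; CellTiter-Glo 30 min RT dark, luminescence read.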
HT1080-NT tox: kills 2HG-producing HT-1080-NT fibrosarcoma cells; HT-1080-NT fibrosarcoma viability, CellTiter-Glo ATP luminescence, 48 h; Potency, µM (titrated, usually from 46.1 µM), for the others: at the top dose activity, negative = less viability, most hits filed as cytotoxic; hit rate 1.6% among 360,000;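 note: NT is the 2HG producing partner of a matched IDH1 knockdown line; potency is the fitted concentration of half-maximal effect; 0% = DMSO-treated cells and -100% = media-only wells without cells; nearly all actives have a fitted effect of over 55% in size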
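HT-1080-NT fibrosarcoma cells (2HG-overproducing), 750 cells/well in RPMI with 5% FBS, dosed after 2 h and incubated 48 h at 37C. CellTiter-Glo luminescence normalized to DMSO and no-cell wells; concentration-response curves fitted and classed.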
IL1B secr inh: inhibitors of inflammasome signaling (IL-1 beta secretion). activity change, % at 57.5 µM. hit rate 4.7% among 360,000. AID 743279. THP-1 LPS/ATP IL-1B secretion, AlphaLISA, 16 h; hits give low values; in the data active = activity change below about -50%; inconclusive = mostly about -30% to -49%
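THP-1 cells pretreated 1 hr with compounds (up to 57.5 uM final), then stimulated with LPS (250 ng/mL final) plus ATP (1.25 mM final); secreted IL-1B measured by AlphaLISA after 16 hr, decreased signal indicating inhibition.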
HT1080 IDH1KD tx: HT-1080 IDH1 knockdown cell toxicity (counter line); HT-1080 IDH1 knockdown viability, ATP luminescence, 48 h; AID 686971; Potency, µM (titrated, usually from 46.1 µM), for the others: top-dose activity, negative = toxicity, hits mostly cytotoxic; hit rate 2% among 360,000;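 note: potency is the fitted concentration of half-maximal effect; 0% = DMSO wells and -100% = cell-free medium wells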
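Viability of IDH1-knockdown HT-1080 fibrosarcoma cells was assessed by CellTiter-Glo after 48 h at 37 °C with titrated compound; concentration-effect curves were classified by fit quality and response size.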
ELG1 repair inh: inhibitors of ELG1-dependent DNA repair in HEK293T cells | HEK293T ELG1-luciferase reporter, luminescence, 16 h; DNA damage induced by 5-fluorouridine | Potency, µM (titrated, usually from 46.1 µM), inactives show at the highest dose activity change, negative = inhibition, most hits filed as inhibitors | hit rate 2.3% among 330,000; note: potency is the fitted concentration of half-maximal effect; nearly all actives have a fitted effect of over 55% in size
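Reporter activity after DNA damage by 5-fluorouridine is monitored. Compound-treated cells incubate 16 hr at 37 °C, then ONE-Glo is added for 30 min before luminescence reading.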
DT40 TDP1 CPT: DT40-hTDP1 cell growth loss with CPT. chicken DT40 Tdp1-/-;hTDP1 cells + 20 nM CPT, ATP luminescence, 48 h. Potency, µM (top dose mostly 46.2 µM), for inactives: top-dose activity change, negative = growth inhibition, actives largely listed as inhibitors. hit rate 12% among 420,000. AID 686979; note: potency is the fitted concentration of half-maximal effect; nearly all actives have a fitted effect of over 55% in size
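Chicken DT40 Tdp1-/- cells stably complemented with human TDP1 were seeded at 400 cells/well in medium containing 20 nM camptothecin, exposed to pin-transferred compounds, and grown at 37 °C for at least 48 hr. Viability was read as ATP luminescence.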
Numbers without * were called inactive; i = inactive; u = inconclusive; x = no result given; [ ] = remark or other dose. Unless noted, calls come from the whole dose curve; as a rule, active = well fitted curve in the direction sought with a large enough effect; inconclusive = small, poorly fitted or top-dose-only effect, or another doubt; inactive = no such curve, though single readings can be large; an effect the other way counts as inactive or inconclusive. Unless noted, % is set by controls: 0 for no effect and ±100 for the full control effect.

SMILES | TDP1 cell noCPT | HT1080-NT tox | IL1B secr inh | HT1080 IDH1KD tx | ELG1 repair inh | DT40 TDP1 CPT
O=C(/C=C/c1ccccn1)c1cc(Br)ccc1O | 23.1µM* | -4.2% | u | 11.0% | 6.3% | 23.1µM*
Cc1ccc(CNC(=O)c2ccc(N3CCCC3)c(NC(=O)Nc3ccc(C)cc3)c2)cc1 | 23.1µM* | x | x | x | x | 14.6µM*
CCOc1cc2c3c(c1)C(C)CC(C)(C)N3C(=O)C2=O (stereo unspecified) | 18.4µM* | 4.9% | -14.8 | 3.3% | -5.9% | u
CC1(OC(=O)CCc2ccccc2)C(=O)C=C2C=C(c3ccc(C#N)cc3)N(Cc3ccco3)C=C2C1=O (stereo unspecified) | u | 6.8% | 15.4 | 11.0% | -2.3% | u
COc1ccc(-c2c(C#Cc3ccsc3)c3ccccc3n2C)cc1 | 23.1µM* | -12.4% | 21.0 | -1.0% | u | 20.6µM*
CN(C)C(=O)CSc1nc2ccccc2n1Cc1ccccc1 | u | -4.3% | 10.3 | -5.5% | 11.5% | u
N=c1c2ccccc2nnn1-c1ccc(C(F)(F)F)cc1 | 6.51µM* | 7.6% | -15.6 | 8.3% | u | u
O=c1[nH]cnc2sc3c(c12)CCN(Cc1ccccc1)C3 | u | 5.7% | 24.5 | 2.7% | u | u
O=S(=O)(NCCc1nnc2ccc(SCc3ccccc3Cl)nn12)c1ccccc1 | 23.1µM* | x | x | x | x | 16.4µM*
Cc1cccc(N=C2NC(=O)C(CO)(CO)S2)c1 | 8.5% | 16.9% | 11.0 | 14.3% | 6.8% | 8.4%
Cc1cc(C(=O)C(C)OC(=O)c2ccc(NC(=O)CC#N)cc2)c(C)n1-c1ccc(OC(F)F)cc1 (stereo unspecified) | 11.6µM* | -19.3% | u | 25.9µM* | 23.5% | 23.1µM*
CNS(=O)(=O)c1ccc(CNC[C@H]2O[C@@H](n3cnc4c(=O)[nH]c(N)nc43)[C@H](O)[C@@H]2O)cc1 | 3.4% | 21.8% | 27.0 | u | x | -0.6%
COc1ccc(CCNc2c(N)n(Cc3ccccc3)c(=O)[nH]c2=O)cc1OC | u | -6.1% | -55.4* | -1.8% | -7.1% | -95.8%
O=C(CN1C(=O)CSc2ccc(S(=O)(=O)N3CCCC3)cc21)Nc1cccc(Cl)c1 | 23.1µM* | x | x | x | x | u
Cc1ccc(NC(=O)CN(C)C(C)C(=O)Nc2ccc(S(=O)(=O)N3CCCC3)cc2)cc1 (stereo unspecified) | 23.1µM* | 10.4% | -15.8 | 0.1% | u | 18.4µM*
CCN(CC)c1ccc2cc(-c3nc(-c4ccccc4)no3)c(=O)oc2c1 | 5.8µM* | x | x | x | x | u
CCOc1cc(/C=C2\C(=N)N3N=C(S(C)(=O)=O)SC3=NC2=O)ccc1OCCOc1cccc(OC)c1 | 13µM* | u | -9.2 | -21.2% | -7.2% | -3.2%
CC(Cc1cccnc1)NC(=O)c1cc(COc2ccc(F)cc2Cl)on1 (stereo unspecified) | 23.1µM* | 0.0% | -14.1 | -9.2% | 11.9% | 20.6µM*
C/C(=C/C(=O)O)C(=O)Nc1cccc(C(F)(F)F)c1 | -7.7% | 12.8% | 4.3 | 19.9% | 6.4% | u
COc1ccc(-c2noc(CN(Cc3nccn3C)C(C)C)n2)cc1 | u | -2.1% | 5.4 | 8.3% | 6.0% | -17.8%
CC(C)N(C(=O)CSc1n[nH]c(=O)n1CCc1ccccc1)C(C)C | u | 11.4% | 17.6 | 9.2% | -10.3% | 0.0%
Cc1ccc(C(=O)NC(=S)NNC(=O)c2ccccc2)cc1 | u | -19.0% | 45.7 | -25.2% | -9.4% | u
Cc1ccccc1NC(=O)c1sc(NC(=O)COc2ccccc2)c(C#N)c1C | 18.4µM* | -8.7% | 2.4 | -4.8% | 23.1µM* | u
CC1(C)CC2CC(C)(CN2S(=O)(=O)c2cccc(N)c2)C1 (stereo unspecified) | u | -14.4% | 16.7 | 6.4% | -6.3% | u
Cc1ncc2c(c1CNC(=O)c1ccc3c(c1)OCO3)CCN(C(=O)c1coc3c1C(=O)CCC3)C2 | -16.1% | x | x | x | x | 11.7%[9.04 µM]
SMILES | TDP1 cell noCPT | HT1080-NT tox | IL1B secr inh | HT1080 IDH1KD tx | ELG1 repair inh | DT40 TDP1 CPT
CCOc1ccc2nc(Cl)c(C3CC(c4ccccc4)=NN3C(=O)CCC(=O)O)cc2c1 (stereo unspecified) | -15.4% | x | x | x | x | 2.9%
COc1ccc(NC(=O)c2cc(C3CCCCN3C(=O)c3ccc(NC(C)=O)cc3)on2)c(C)c1 (stereo unspecified) | -0.9% | 3.4% | -1.6 | 0.0% | x | -5.7%
O=C(NCc1ccc(F)cc1)C1CCN(S(=O)(=O)c2ccc(N3CCCC3=O)cc2)CC1 | 16.4µM* | 6.7% | 8.6 | 2.9% | x | u
CC1CCCCN1C(=O)CSc1nnc(-c2ccccc2F)o1 (stereo unspecified) | -11.4% | -7.8% | -14.0 | 9.0% | u | -18.2%
Cn1ncc(C#N)c1/N=C/N(Cc1ccccc1)Cc1ccccc1 | u | -19.4% | 31.3 | -24.5% | u | 14.6µM*
O=C(Cn1ncc2c3ccccc3n(Cc3ccccc3F)c2c1=O)NC1CCCCCC1 | 14.6µM* | x | x | x | x | 7.31µM*
CC1CC(=O)Nc2ccccc2N1C(=O)COc1ccccc1C(N)=O (stereo unspecified) | -24.1% | 10.5% | 17.5 | 4.2% | x | -24.8%
COc1ccc(OC)c(CNC(=O)c2ccc(NC(=O)c3nsc4ccccc34)cc2)c1 | 18.4µM* | x | x | x | x | u
COc1ccc(CNC(=O)Cc2cn(C)c3ccccc23)c(OC)c1 | -20.3% | -7.2% | 6.7 | 0.6% | -1.3% | -2.0%
COc1ccc(Cc2nnc(SC(C)C(=O)Nc3ccc(C(N)=O)cc3)o2)cc1 (stereo unspecified) | 9.3% | 5.3% | 5.7 | -8.2% | -0.7% | 3.0%
Cc1nn(-c2ccccc2)c2[nH]c(=O)c(CNCc3ccc4c(c3)OCO4)cc12 | 14.6µM* | 4.6% | -15.3 | 13.9% | -14.1% | 18.4µM*
COC(=O)[C@@]12C[C@@H](CC(=O)N3CCN(C(=O)c4ccco4)CC3)C(=O)N(Cc3ccc4c(c3)OCO4)C1=CCC(C)(C)C2 | 20.6µM* | -21.8% | u | -9.7% | x | 18.4µM*
O=C(/C=C/c1ccco1)Nc1cccc(NC(=O)/C=C/c2ccco2)n1 | 20.6µM* | 0.4% | 10.2 | 12.3% | u | 23.1µM*
COc1ccc(-c2c(C#Cc3ccsc3)c3cc(-c4ccc5c(c4)OCCO5)ccc3n2C)cc1 | -7.5% | 0.0% | 5.9 | -1.4% | 18.6% | -23.4%
CC(=O)c1ccc(Nc2nc3ccccc3nc2-n2nc(C)cc2C)cc1 | -16.8% | x | x | x | x | -28.8%
Cc1ccc2nc3c(cc2c1)c(C)nn3-c1ccccc1 | -18.8% | -2.1% | 0.0 | -9.9% | 6.7% | -0.4%
O=C(CN1CCN(C(=O)c2ccc(OCc3cn4ccccc4n3)cc2)CC1)Nc1cccc(F)c1 | 14.6µM* | 7.31µM* | -18.3 | -13.9% | u | 23.1µM*
